High-throughput results from PubChem.
T cruzi growth-1: blocks T. cruzi growth in NIH3T3 culture; T. cruzi beta-gal in NIH3T3, GalScreen luminescence, 90 h; inhibition, % at 8.34 µM; 5.9% of 77,000 active;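 active means mean inhibition above about 93%, with at least 55% of replicates each passing it, limit read from the data, passing the limit was not always enough; inconclusive means only one of those two conditions holds; inactive means neither condition holds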
C diff HTS: blocks growth of Clostridium difficile | AID 1259249 | 0.25% of 86,000 active | growth activity, negative = inhibition, % at 16 µg/mL (by protocol) | Clostridium difficile clinical isolate growth, OD600, 24 h; hits give low values;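 active means mean growth activity at or below -80% and every replicate also at or below -80%; inconclusive means mean at or below -80% but some replicate above -80%; inactive means mean growth activity above -80%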;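 further: 0% = DMSO wells and -100% = levofloxacin 16 µg/mL wells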
Pf Dd2 inh: inhibitors of Plasmodium falciparum Dd2 growth; P. falciparum Dd2 growth, SYBR Green, 72 h; hits give low values; activity change, % at 10 µM; 2.3% of 94,000 active; in the data active means activity change below about -80%; inconclusive means no clear call, values can overlap the other calls
T cruzi growth-2: blocks T. cruzi growth in NIH3T3 host cells. 72% of 5,600 active. shares compounds with T cruzi growth-1. T. cruzi beta-gal in NIH3T3, GalScreen luminescence, 90 h. inhibition, % at 8.35 µM;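 active means mean replicate inhibition above about 95% and at least 55% of replicates individually reaching it, limit read from the data; inconclusive means only one of the two criteria is met; inactive means neither criterion is met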
T cruzi growth-3: Trypanosoma cruzi proliferation inhibition. shares compounds with T cruzi growth-1. T. cruzi beta-gal in NIH3T3, GalScreen luminescence, 90 h. inhibition, % at 2.09 µM. 21% of 5,600 active. AID 651740;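 active means mean inhibition above about 95%, with at least 55% of replicates also reaching it, limit read from the data; inconclusive means meets just one of the two conditions; inactive means meets neither condition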;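 further: plate controls were neutral control median for no effect and positive control median for full effect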
NIH3T3 tox: NIH/3T3 (mouse) viability loss; shares compounds with T cruzi growth-1; AID 651742; NIH/3T3 viability, CellTiter-Glo ATP luminescence, 90 h; cytotoxicity (signal decrease), % at 8.35 µM; 14% of 5,600 active;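 active means mean signal decrease across replicates above about 35% based on untreated-well scatter, with enough replicates individually passing, limit read from the data; inconclusive means no rule stated though some were filed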;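 further: 0% = median of neutral control wells and 100% = median of positive control wells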
NIH3T3 tox 2: kills mouse NIH/3T3 fibroblasts | shares compounds with T cruzi growth-1 | NIH/3T3 viability, CellTiter-Glo ATP luminescence, 90 h | 56% of 5,600 active | inhibition, % at 24.9 µM;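 active means mean loss of cell viability signal at or above a set limit, and enough replicates individually reaching it; inconclusive means meets only the mean limit or only the replicate share; inactive means meets neither condition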;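 further: 0% = median of neutral control wells and 100% = median of positive control wells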
Numbers without * were called inactive; ? = inconclusive; · = not tested or not shown. A selection: hits, their analogues and other compounds. The true share with any hit is near 6.7%.

SMILES	T cruzi growth-1	C diff HTS	Pf Dd2 inh	T cruzi growth-2	T cruzi growth-3	NIH3T3 tox	NIH3T3 tox 2
C[C@@H]1CCCCO[C@H](CN(C)C(=O)Nc2ccc3c(c2)OCO3)[C@@H](C)CN([C@@H](C)CO)C(=O)c2cc(NC(=O)Cc3ccccc3)ccc2O1	54.2	4.1	-65.7	·	·	·	·
C[C@H](CO)N1C[C@H](C)[C@H](CN(C)S(=O)(=O)c2ccc(C#N)cc2)OCc2ccccc2-c2c(n(C)c3ccccc23)C1=O	90.2	·	-88.4*	·	·	·	·
C[C@@H]1CN([C@@H](C)CO)C(=O)c2c(c3ccccc3n2C)-c2ccccc2CO[C@H]1CN(C)Cc1cccc2c1OCCCO2	·	11.1	-79.1	·	·	·	·
COc1cccc(C(=O)N2C[C@H]3[C@@H](c4ccccc42)[C@H](CO)N3Cc2ccccc2Cl)c1	68.9	6.0	12.0	·	·	·	·
CCS(=O)(=O)Nc1ccc2c(c1)C(=O)N(C)C[C@H](OC)[C@H](C)CN(Cc1ccccn1)[C@H](C)CO2	99.2*	·	32.2	-2.9	-18.4	-3.1	19.5
C[C@@H](O)C#Cc1ccc2c(c1)O[C@H](CN(C)Cc1ccccc1)[C@@H](C)CN([C@@H](C)CO)S2(=O)=O	39.7	-4.3	-49.3	·	·	·	·
COc1ccc2c3c([nH]c2c1)[C@H](CO)N(Cc1ccccc1)CC31CN(C)C1	·	7.4	-45.6	·	·	·	·
N#C[C@@H]1[C@@H](c2ccc(C#Cc3cccnc3)cc2)[C@@H](CO)N1C(=O)C1CCCCC1	102.6*	3.0	-24.4	68.3	23.2	-10.2	21.6
C[C@@H]1CN([C@@H](C)CO)C(=O)c2cc(N(C)C)ccc2O[C@@H]1CN(C)C	28.5	-3.0	5.5	·	·	·	·
N#C[C@H]1[C@H](c2ccccc2-c2ccccc2F)[C@H](CO)N1C(=O)C1CCOCC1	·	-3.8	-73.1	·	·	·	·
C[C@H]1CN([C@@H](C)CO)C(=O)c2cc(NC(=O)Nc3ccccc3)ccc2O[C@H]1CN(C)Cc1ccc(Cl)c(Cl)c1	-174.3	15.9	35.7	·	·	·	·
COc1ccc2c3c([nH]c2c1)[C@H](CO)N(Cc1ccccc1F)CC31CCN(C(=O)C2CCCC2)CC1	·	-11.2	-17.9	·	·	·	·
COc1ccc(S(=O)(=O)Nc2cccc3c2O[C@H](CN(C)Cc2ccc(C(=O)O)cc2)[C@@H](C)CN([C@@H](C)CO)C3=O)cc1	-17.9	-0.7	26.7	·	·	·	·
C[C@H]1CCCCO[C@@H](CN(C)C(=O)Nc2ccc(C(F)(F)F)cc2)[C@@H](C)CN([C@@H](C)CO)C(=O)c2cc(N(C)C)ccc2O1	?	1.5	33.9	103.1*	50.0	-8.2	19.9
CCc1cnc(N2[C@H](C#N)[C@H](c3ccc(C#Cc4ccccc4F)cc3)[C@@H]2CO)s1	97.2*	6.1	-65.0	100.7*	111.8*	-26.8	-11.0
C[C@H](CO)N1C[C@H](C)[C@H](CN(C)C(=O)Nc2ccc(C(F)(F)F)cc2)Oc2c(NC(=O)c3nc4ccccc4s3)cccc2C1=O	?	6.3	-55.3	102.7*	87.0	44.6*	80.0*
C[C@@H]1CCCCO[C@H](CN(C)CC2CC2)[C@H](C)CN([C@@H](C)CO)C(=O)c2cc(NC(=O)Nc3ccccc3)ccc2O1	91.8	0.8	?	·	·	·	·
C[C@@H]1CCCCO[C@@H](CN(C)S(=O)(=O)c2ccc(F)cc2)[C@H](C)CN([C@@H](C)CO)C(=O)c2cc(NS(=O)(=O)c3ccc(Cl)cc3)ccc2O1	102.7*	7.5	-56.1	95.4*	94.8	6.4	34.5*
CO[C@H]1CN(C)C(=O)c2ccc(NC(=O)Cc3ccccc3)cc2OC[C@@H](C)N(C(C)=O)C[C@@H]1C	-18.5	·	30.4	·	·	·	·
COCC#Cc1ccc([C@@H]2[C@@H](CO)N3CCCCN(C(=O)CN(C)C)C[C@H]23)cc1	106.3*	3.9	15.4	76.4	-16.7	-5.7	1.8
C[C@H](CO)N1C[C@H](C)[C@@H](CN(C)Cc2ccc(Cl)c(Cl)c2)Oc2ccc(NC(=O)NC3CCCCC3)cc2C1=O	7.2	4.0	9.4	·	·	·	·
C[C@@H]1CCCCO[C@@H](CN(C)S(=O)(=O)c2ccc(F)cc2)[C@@H](C)CN([C@@H](C)CO)C(=O)c2cc(NS(=O)(=O)c3ccccc3)ccc2O1	51.1	9.8	-55.1	·	·	·	·
CCC(=O)N1CC2(C1)[C@H](c1ccccc1)[C@H](CO)N2C(=O)c1cccnc1	·	-2.0	6.2	·	·	·	·
CN(C)CCCNC(=O)C[C@H]1CC[C@@H]2[C@@H](COc3ccc(NC(=O)C4CCC4)cc3C(=O)N2C)O1	-5.0	1.5	33.7	·	·	·	·
O=C(c1cccc(F)c1)N1CCCCN2[C@@H](CO)[C@H](c3ccc(-c4ccncc4)cc3)[C@@H]2C1	109.2*	-8.0	-64.3	101.4*	89.3	11.0	46.5*
SMILES	T cruzi growth-1	C diff HTS	Pf Dd2 inh	T cruzi growth-2	T cruzi growth-3	NIH3T3 tox	NIH3T3 tox 2
C[C@@H]1CN([C@@H](C)CO)S(=O)(=O)c2ccc(C3=CCCC3)cc2O[C@H]1CN(C)Cc1ccncc1	114.2*	-3.8	-64.9	96.8*	102.1*	50.0*	102.1*
C[C@@H]1CCCCO[C@H](CN(C)S(=O)(=O)c2ccc(Cl)cc2)[C@H](C)CN([C@@H](C)CO)C(=O)c2cc(NC(=O)Nc3ccc(C(F)(F)F)cc3)ccc2O1	85.8	0.2	-56.6	·	·	·	·
Cc1cc(C(=O)Nc2ccc3c(c2)C(=O)N(C)[C@H]2CC[C@H](CC(=O)Nc4ccc(Cl)cc4)O[C@@H]2CO3)no1	39.3	-5.1	-12.9	·	·	·	·
CS(=O)(=O)Nc1ccc2c(c1)[C@H]1C[C@@H](CC(=O)NCc3ccccc3)O[C@H](CO)[C@H]1O2	20.9	·	16.4	·	·	·	·
Cc1cccc(-c2ccc([C@@H]3[C@H]4CN(C(=O)c5ccncc5)CCCCN4[C@H]3CO)cc2)c1	30.9	19.4	31.8	·	·	·	·
COc1ccc(C#Cc2ccc3c(c2)O[C@H](CN(C)C(=O)Nc2cccc(OC)c2)[C@H](C)CN([C@H](C)CO)S3(=O)=O)cc1	97.9*	·	-77.9	105.1*	110.5*	1.3	10.7
O=C(Nc1ccccc1)N1CCCCN2[C@H](CO)[C@H](c3ccc(-c4ccccc4F)cc3)[C@@H]2C1	100.9*	-1.5	14.9	111.0*	60.5	-20.0	16.5
Cc1ccc(S(=O)(=O)N(C)C[C@@H]2Oc3ccc(NC(=O)CCN4CCOCC4)cc3C(=O)N([C@H](C)CO)C[C@@H]2C)cc1	25.6	-10.5	-14.1	·	·	·	·
C[C@H]1CN([C@@H](C)CO)S(=O)(=O)c2ccc(C#Cc3ccc(F)cc3)cc2O[C@@H]1CN(C)C	-36.4	3.7	-13.3	·	·	·	·
C[C@@H]1CN([C@H](C)CO)C(=O)c2cc(C#CC3(O)CCCC3)cnc2O[C@@H]1CN(C)C(=O)Cc1ccncc1	-24.7	-3.6	12.3	·	·	·	·
